In assay [1] the target is Serine/threonine-protein kinase PAK 4 (Homo sapiens) (UniProt O96013). To be noted: at 1 µM.
The target is the same in assay [2]. Particulars: at 10 µM.
For assay [3], the target named is Serine/threonine-protein kinase PAK 5 (Homo sapiens) (UniProt Q9P286). To be noted: at 1 µM.
For assay [4] the target is unchanged. Particulars: at 10 µM.
Assay [5] has as its target Serine/threonine-protein kinase PAK 6 (Homo sapiens) (UniProt Q9NQU5). Particulars: at 1 µM.
Assay [6] shares this target. To be noted: at 10 µM.
In assay [7] the target is PAS domain-containing serine/threonine-protein kinase (Homo sapiens) (UniProt Q96RG2). Particulars: at 10 µM.
PAS domain-containing serine/threonine-protein kinase (Homo sapiens), sequence (Q96RG2 whole entry, the tested form may be a part): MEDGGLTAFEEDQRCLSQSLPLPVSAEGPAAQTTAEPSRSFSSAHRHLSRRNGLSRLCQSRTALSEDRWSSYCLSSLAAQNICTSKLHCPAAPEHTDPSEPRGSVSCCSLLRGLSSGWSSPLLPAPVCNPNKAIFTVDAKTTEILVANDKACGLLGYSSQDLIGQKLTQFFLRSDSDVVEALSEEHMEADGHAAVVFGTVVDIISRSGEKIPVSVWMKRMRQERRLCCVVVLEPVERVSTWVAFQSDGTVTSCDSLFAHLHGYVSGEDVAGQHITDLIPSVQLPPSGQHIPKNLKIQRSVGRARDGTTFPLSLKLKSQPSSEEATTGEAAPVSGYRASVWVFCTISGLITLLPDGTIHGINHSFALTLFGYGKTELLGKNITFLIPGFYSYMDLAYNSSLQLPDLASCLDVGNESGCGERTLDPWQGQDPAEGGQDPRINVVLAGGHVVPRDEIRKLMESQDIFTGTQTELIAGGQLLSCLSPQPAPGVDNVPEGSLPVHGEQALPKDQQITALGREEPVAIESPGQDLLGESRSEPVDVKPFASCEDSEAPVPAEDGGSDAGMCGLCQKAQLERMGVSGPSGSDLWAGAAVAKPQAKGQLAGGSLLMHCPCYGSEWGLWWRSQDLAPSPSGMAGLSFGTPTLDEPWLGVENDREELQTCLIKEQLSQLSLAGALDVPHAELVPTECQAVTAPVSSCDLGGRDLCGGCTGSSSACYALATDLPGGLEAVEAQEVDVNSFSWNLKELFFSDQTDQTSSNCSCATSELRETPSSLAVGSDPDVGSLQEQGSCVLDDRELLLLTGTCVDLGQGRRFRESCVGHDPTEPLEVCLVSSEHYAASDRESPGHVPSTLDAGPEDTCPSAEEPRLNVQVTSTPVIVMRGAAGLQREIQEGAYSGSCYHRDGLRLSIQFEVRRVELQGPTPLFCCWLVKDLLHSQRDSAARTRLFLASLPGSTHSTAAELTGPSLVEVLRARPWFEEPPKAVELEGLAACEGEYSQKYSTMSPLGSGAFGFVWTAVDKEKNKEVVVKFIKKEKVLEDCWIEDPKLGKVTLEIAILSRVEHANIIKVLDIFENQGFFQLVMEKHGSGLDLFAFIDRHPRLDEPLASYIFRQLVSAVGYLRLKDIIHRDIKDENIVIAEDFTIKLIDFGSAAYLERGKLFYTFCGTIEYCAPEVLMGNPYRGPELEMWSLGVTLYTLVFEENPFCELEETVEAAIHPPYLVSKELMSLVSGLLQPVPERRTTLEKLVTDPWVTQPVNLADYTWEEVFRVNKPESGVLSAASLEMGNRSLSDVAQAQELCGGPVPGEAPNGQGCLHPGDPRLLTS
The target in assay [8] is Activated CDC42 kinase 1 (Homo sapiens) (UniProt Q07912). To be noted: at 1 µM.
Assay [9] shares this target. To be noted: at 10 µM.
Assay [10] has as its target ALK tyrosine kinase receptor (Homo sapiens) (UniProt Q9UM73). Particulars: at 1 µM.
Assay [11] shares this target. To be noted: at 10 µM.
Assay [12] concerns the target T1, Activin receptor type-1B (Homo sapiens) (UniProt P36896).
T1 sequence (whole entry): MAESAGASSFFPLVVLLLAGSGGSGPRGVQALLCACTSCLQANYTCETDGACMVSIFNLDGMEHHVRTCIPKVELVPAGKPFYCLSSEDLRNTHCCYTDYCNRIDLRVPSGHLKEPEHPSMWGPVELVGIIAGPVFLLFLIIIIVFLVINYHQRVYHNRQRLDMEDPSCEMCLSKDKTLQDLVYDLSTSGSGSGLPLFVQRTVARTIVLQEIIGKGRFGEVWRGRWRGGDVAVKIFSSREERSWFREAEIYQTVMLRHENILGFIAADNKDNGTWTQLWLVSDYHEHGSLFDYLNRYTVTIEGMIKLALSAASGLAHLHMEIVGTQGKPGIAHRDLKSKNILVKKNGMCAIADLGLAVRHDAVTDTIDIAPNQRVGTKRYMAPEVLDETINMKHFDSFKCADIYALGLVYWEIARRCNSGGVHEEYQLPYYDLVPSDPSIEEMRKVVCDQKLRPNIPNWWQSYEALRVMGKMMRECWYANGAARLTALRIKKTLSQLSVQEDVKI
Particulars: at 1 µM.

Assay [13] addresses T1, Activin receptor type-1B (Homo sapiens). Particulars: at 10 µM.
In assay [14] the target is T2, AMP-activated protein kinase (AMPK) alpha-1/beta-1/gamma-1 (Homo sapiens) (UniProt P54619+Q9Y478+Q13131). To be noted: at 1 µM.
T2 sequence (P54619 whole entry): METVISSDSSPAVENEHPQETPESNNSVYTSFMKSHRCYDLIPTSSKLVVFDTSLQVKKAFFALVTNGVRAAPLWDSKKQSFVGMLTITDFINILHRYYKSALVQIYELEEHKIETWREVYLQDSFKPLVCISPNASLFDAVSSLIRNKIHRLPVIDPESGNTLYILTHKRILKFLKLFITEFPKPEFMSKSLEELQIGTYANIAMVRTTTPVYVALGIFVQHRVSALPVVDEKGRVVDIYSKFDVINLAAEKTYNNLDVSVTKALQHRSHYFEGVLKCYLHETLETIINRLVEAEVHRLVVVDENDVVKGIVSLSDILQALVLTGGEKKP
T2 sequence (Q13131 whole entry partner): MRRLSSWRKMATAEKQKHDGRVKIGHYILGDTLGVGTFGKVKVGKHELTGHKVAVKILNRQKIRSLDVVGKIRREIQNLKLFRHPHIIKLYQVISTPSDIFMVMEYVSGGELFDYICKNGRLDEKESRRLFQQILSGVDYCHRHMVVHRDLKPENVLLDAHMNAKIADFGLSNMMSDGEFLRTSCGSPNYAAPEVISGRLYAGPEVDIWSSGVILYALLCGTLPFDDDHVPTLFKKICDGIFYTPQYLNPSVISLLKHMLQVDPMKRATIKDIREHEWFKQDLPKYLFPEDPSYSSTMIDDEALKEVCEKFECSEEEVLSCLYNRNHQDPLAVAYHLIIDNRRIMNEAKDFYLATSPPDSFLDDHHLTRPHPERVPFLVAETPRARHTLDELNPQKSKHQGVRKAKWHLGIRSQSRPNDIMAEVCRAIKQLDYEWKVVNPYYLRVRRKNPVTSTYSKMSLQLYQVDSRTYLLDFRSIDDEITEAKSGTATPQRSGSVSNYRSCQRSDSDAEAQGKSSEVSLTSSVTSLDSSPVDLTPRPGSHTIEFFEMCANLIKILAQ
T2 sequence (Q9Y478 2-270 partner limits assumed): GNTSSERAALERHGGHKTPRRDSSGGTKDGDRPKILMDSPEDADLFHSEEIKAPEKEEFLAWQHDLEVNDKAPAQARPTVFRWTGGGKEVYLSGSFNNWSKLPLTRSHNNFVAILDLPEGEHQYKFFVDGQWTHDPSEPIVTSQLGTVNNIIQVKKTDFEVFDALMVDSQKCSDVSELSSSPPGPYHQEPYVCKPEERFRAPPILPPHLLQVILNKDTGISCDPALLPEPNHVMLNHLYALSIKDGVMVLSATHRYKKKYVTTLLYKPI
The target in assay [15] is T2, AMP-activated protein kinase (AMPK) alpha-1/beta-1/gamma-1 (Homo sapiens). To be noted: at 10 µM.
The target in assay [16] is T3, AMP-activated protein kinase, AMPK (Homo sapiens) (UniProt P54646+O43741+P54619+Q9UGJ0+Q9Y478+Q13131+Q9UGI9). To be noted: at 1 µM.
For assay [17], the target named is T3, AMP-activated protein kinase, AMPK (Homo sapiens). To be noted: at 10 µM.
The target in assay [18] is T4, NUAK family SNF1-like kinase 1 (Homo sapiens) (UniProt O60285).
T4 sequence (whole entry): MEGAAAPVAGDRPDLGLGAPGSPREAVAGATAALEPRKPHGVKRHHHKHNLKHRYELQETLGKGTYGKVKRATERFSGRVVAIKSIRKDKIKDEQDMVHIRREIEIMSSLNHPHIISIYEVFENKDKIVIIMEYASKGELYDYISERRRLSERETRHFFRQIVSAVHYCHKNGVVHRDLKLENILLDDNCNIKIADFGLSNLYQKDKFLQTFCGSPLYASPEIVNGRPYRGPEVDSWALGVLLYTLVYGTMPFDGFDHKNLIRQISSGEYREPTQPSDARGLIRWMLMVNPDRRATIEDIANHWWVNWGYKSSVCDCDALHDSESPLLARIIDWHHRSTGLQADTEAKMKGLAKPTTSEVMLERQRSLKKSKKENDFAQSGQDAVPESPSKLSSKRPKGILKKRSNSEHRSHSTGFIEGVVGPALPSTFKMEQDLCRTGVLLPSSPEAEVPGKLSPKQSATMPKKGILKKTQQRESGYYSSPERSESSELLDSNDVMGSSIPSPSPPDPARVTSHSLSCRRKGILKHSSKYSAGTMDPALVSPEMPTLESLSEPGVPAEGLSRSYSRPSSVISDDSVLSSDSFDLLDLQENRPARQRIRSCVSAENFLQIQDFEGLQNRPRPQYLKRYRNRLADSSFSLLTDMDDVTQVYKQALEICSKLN
Particulars: at 1 µM.

Assay [19] addresses T4, NUAK family SNF1-like kinase 1 (Homo sapiens). Particulars: at 10 µM.
Assay [20] deals with T5, Mitogen-activated protein kinase kinase kinase 5 (Homo sapiens) (UniProt Q99683).
T5 sequence (whole entry): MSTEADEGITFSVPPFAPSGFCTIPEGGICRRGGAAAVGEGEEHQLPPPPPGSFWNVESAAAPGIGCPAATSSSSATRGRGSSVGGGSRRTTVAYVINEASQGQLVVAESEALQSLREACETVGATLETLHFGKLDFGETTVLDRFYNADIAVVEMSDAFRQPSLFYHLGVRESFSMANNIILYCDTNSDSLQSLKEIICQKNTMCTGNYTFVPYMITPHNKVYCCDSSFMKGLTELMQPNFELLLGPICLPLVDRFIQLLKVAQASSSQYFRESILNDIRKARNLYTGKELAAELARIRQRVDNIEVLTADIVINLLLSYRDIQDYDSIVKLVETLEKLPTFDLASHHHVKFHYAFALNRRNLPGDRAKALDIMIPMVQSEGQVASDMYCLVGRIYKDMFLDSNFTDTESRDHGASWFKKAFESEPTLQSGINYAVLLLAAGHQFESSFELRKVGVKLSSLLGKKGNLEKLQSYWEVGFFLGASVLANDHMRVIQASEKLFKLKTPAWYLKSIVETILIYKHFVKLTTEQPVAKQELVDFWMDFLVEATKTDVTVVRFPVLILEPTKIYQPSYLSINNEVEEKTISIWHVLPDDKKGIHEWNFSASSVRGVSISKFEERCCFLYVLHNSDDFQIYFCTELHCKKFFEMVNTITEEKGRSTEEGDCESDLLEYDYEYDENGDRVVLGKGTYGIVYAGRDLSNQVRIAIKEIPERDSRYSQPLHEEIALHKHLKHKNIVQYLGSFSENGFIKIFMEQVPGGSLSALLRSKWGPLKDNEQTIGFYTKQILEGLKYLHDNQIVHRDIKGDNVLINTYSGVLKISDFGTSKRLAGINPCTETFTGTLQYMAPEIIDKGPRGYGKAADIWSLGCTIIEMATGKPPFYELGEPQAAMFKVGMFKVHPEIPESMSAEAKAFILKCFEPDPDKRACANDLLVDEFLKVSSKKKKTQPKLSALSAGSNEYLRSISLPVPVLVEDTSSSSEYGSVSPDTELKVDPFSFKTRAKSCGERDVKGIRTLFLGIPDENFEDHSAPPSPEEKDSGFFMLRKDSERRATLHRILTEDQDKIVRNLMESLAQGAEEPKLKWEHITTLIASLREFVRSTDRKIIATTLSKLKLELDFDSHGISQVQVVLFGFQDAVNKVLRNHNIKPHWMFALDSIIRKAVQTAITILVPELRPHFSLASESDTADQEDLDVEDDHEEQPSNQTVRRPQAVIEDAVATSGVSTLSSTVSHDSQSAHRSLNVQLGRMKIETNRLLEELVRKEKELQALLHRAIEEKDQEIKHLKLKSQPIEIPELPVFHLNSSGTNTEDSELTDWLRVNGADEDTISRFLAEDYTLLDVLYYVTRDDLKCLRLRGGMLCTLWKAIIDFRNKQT
To be noted: at 1 µM.

Among the data in ChEMBL document CHEMBL2218924, “A broad activity screen in support of a chemogenomic map for kinase signalling research and drug discovery” (Biochem J, 2013) are residual activity values, retold here.

Serine/threonine-protein kinase PAK 4 (Homo sapiens), sequence (O96013 whole entry, looked up): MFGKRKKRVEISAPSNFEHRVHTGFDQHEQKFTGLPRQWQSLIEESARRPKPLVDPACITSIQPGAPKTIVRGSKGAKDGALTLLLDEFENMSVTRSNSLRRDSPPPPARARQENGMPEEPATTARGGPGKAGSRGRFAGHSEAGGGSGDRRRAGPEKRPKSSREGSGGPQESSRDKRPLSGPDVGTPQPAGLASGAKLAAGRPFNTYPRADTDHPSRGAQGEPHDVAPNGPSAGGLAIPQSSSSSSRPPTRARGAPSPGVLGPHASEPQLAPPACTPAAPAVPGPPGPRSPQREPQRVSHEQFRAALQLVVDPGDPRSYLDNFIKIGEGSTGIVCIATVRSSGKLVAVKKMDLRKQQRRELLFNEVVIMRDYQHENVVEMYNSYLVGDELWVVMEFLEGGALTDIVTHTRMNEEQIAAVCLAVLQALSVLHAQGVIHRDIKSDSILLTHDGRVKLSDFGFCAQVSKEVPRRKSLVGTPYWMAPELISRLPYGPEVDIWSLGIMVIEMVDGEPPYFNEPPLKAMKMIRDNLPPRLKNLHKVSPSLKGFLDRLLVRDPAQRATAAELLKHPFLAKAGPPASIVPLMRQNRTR
Serine/threonine-protein kinase PAK 5 (Homo sapiens), sequence (Q9P286 whole entry, looked up): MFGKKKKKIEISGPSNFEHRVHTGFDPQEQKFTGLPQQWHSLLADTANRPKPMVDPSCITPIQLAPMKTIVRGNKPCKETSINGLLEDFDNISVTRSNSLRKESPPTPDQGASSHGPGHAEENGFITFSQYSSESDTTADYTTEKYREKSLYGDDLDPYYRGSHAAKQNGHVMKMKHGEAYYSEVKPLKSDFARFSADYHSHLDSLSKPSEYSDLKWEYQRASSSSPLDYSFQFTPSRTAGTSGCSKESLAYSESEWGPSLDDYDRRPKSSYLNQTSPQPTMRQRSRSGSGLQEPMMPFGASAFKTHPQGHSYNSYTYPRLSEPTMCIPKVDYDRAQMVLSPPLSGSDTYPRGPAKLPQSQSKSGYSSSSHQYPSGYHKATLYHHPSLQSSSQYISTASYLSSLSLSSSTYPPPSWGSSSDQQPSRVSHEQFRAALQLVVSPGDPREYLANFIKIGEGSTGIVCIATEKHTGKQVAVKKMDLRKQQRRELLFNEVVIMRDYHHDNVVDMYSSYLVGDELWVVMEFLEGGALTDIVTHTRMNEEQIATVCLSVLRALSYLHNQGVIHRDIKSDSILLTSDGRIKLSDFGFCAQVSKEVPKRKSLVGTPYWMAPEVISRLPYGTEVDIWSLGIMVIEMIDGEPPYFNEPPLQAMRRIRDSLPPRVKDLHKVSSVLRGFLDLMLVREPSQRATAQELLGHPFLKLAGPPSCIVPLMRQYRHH
Serine/threonine-protein kinase PAK 6 (Homo sapiens), sequence (Q9NQU5 whole entry, looked up): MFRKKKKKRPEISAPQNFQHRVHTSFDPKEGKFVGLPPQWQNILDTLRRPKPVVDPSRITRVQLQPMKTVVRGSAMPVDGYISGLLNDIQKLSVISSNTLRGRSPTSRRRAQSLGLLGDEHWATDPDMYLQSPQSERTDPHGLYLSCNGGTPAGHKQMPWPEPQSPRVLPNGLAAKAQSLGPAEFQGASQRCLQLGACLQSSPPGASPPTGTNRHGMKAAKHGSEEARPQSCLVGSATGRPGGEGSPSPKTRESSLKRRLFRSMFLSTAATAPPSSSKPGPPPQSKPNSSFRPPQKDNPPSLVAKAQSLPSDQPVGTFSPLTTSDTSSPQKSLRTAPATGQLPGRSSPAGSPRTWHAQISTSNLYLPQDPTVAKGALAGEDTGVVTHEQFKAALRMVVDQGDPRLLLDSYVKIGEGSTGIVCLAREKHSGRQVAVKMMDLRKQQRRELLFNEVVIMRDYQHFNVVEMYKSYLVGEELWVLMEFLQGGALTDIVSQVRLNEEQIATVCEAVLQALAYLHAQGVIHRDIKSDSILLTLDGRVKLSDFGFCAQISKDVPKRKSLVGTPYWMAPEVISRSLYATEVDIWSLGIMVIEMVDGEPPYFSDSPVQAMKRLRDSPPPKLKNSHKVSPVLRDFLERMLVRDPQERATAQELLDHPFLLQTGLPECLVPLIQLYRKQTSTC

Regarding `Cn1cnc2cc3c(Nc4cccc(Br)c4)ncnc3cc21`, the residual activity was 100% in assay [1]; 89% in assay [2]; 98% in [3]; 90% in assay [4]; 90% in assay [5]; 106% in assay [6]. Further, the residual activity in assay [7] is 77%; in assay [8], 66%; in [9], 16%; in assay [10] it was 85%; in assay [11], 59%; in assay [12], 123%. For the same compound, the residual activity in assay [13] was 82%; in assay [14], 90%; in assay [15] it was 69%; in assay [16] it was 102%; in assay [17] it was 65%; in [18], 99%. Besides, the residual activity in assay [19] was 80%; in assay [20], 113%.
In the case of `Cc1ccc(S(=O)(=O)/C=C/C#N)cc1`, the residual activity in [1] stood at 99%; in [2] it was 95%; in assay [3] it was 106%; in assay [4], 106%; in [5] it was 95%; in assay [6], 84%. Further, the residual activity came to 86% in assay [7]; 81% in assay [8]; 75% in [9]; 99% in [10]; 93% in assay [11]; 103% in assay [12]. The residual activity in assay [13] worked out at 106%; in assay [14], 89%; in assay [15], 89%; in assay [16] it was 87%; in [17], 86%; in assay [18], 109%. Also, the figures for the residual activity in assay [19] and in [20] were 94% and 111%, respectively.
Regarding `Cn1cc(/C=C2\C(=O)Nc3ccc(S(N)(=O)=O)cc32)c2ccccc21`, the residual activity in assay [1] was 28%; in assay [2], 7%; in assay [3] it was 41%; in assay [4], 26%; in assay [5] it was 46%; in assay [6], 22%. Besides, the residual activity in [7] came to 71%; in [8] it was 60%; in [9] it was 36%; in [10], 56%; in [11], 31%; in assay [12], 118%. Moreover, the residual activity turned out to be 104% in assay [13]; 9% in assay [14]; 4% in [15]; 9% in assay [16]; 4% in [17]; 18% in assay [18]. The residual activity in assay [19] stood at 11%; in assay [20], 29%.
For `Oc1ccc(-c2nc(-c3ccc(F)cc3)c(-c3ccncc3)[nH]2)cc1`, the residual activity in assay [1] was found to be 107%; in assay [2], 96%; in assay [3] it was 99%; in [4], 85%; in assay [5], 88%; in [6], 84%. The residual activity is 34% in assay [7]; 81% in assay [8]; 27% in assay [9]; 83% in assay [10]; 82% in assay [11]; 57% in [12]. In addition, the residual activity in assay [13] came to 8%; in [14], 102%; in assay [15] it was 86%; in assay [16], 109%; in [17], 86%; in assay [18], 122%. The residual activity turned out to be 93% in assay [19] and 92% in assay [20].
For the compound `Oc1c2ccccc2c2c3c(cccc13)N=N2`, the residual activity came to 88% in [1]; 45% in [2]; 99% in assay [3]; 64% in [4]; 91% in [5]; 49% in assay [6]. The residual activity in [7] was 81%; in assay [8] it was 50%; in [9] it was 12%; in assay [10], 61%; in [11] it was 29%; in [12] it was 86%. Moreover, the residual activity was found to be 84% in [13]; 64% in [14]; 24% in assay [15]; 69% in assay [16]; 28% in assay [17]; 28% in assay [18]. In addition, the residual activity is 17% in [19] and 36% in assay [20].
For `CNc1cc2c(Nc3cccc(Br)c3)ncnc2cn1`, the residual activity was found to be 88% in [1]; 65% in assay [2]; 97% in assay [3]; 104% in assay [4]; 101% in [5]; 89% in [6]. In addition, the residual activity in assay [7] worked out at 57%; in assay [8] it was 46%; in assay [9], 11%; in [10] it was 78%; in [11], 72%; in assay [12], 121%. Also, the residual activity in assay [13] was 116%; in [14] it was 100%; in assay [15], 80%; in assay [16], 91%; in assay [17], 86%; in assay [18], 100%. Also, the values for the residual activity in assay [19] and in [20] were 80% and 103%, respectively.
With `COc1cc2ncnc(Nc3ccc(Oc4ccccc4)cc3)c2cc1OC`, the residual activity in assay [1] came out at 94%; in assay [2], 80%; in assay [3], 108%; in assay [4] it was 136%; in [5] it was 98%; in [6], 124%. The residual activity in assay [7] turned out to be 131%; in assay [8] it was 28%; in assay [9] it was 9%; in assay [10], 54%; in assay [11] it was 72%; in assay [12], 121%. Further, the residual activity in assay [13] came out at 112%; in [14], 86%; in assay [15], 140%; in assay [16] it was 94%; in [17], 144%; in assay [18] it was 104%. In addition, the residual activity in [19] was 79%; in assay [20], 84%.
